In all, about 360,000 compounds went through this assay and about 11,000 (3.1%) were called active. Inconclusive results (about 4%) are left out. The sample holds actives, similar compounds and a random draw of the others, so the mix is not that of the screen. Values without a mark were called inactive. Calls come from the whole dose curve; as a rule, active = well fitted inhibition curve with a large enough effect; inconclusive = small, poorly fitted or top-dose-only effect; inactive = no such curve, though single readings can be large or run the other way.
What follows are compounds tested against Schistosoma mansoni thioredoxin glutathione reductase (TGR) (UniProt Q962Y6) (assay: qHTS Assay for the Inhibitors of Schistosoma Mansoni Peroxiredoxins). Conditions: purified TGR, DTNB reduction, TNB absorbance 405 nm; series mostly up to 114 µM; activity change, negative = inhibition: at the top concentration.
Text: Schistosomiasis is a major neglected tropical disease that currently affects over 200 million. It is caused by different species of flatworms, such as Schistosoma mansoni. Over the last century, drugs to treat the disease have evolved from potassium antimonyl tartrate, artemisinin, oxamniquine, to praziquantel, with praziquantel remaining the universally-used single drug of choice over the past three decades. However, transmission rates have changed little with praziquantel, and there is evidence for the development of drug resistant parasites. Because there is currently no suitable alternative therapy available, there is an urgent need to identify new targets and drugs for schistosomiasis treatment. Thioredoxin glutathione reductase (TGR), one uniquely positioned S. mansoni enzyme, has been identified as a major component of the worms' distinct and compressed antioxidant "firewall". TGR is a multifunctional enzyme that catalyzes the interconversion between reduced and oxidized forms of both glutathione (GSH) and thioredoxins, thus making it an attractive new antiparasitic target. Recently, a quantitative high-throughput screen of the NIH Molecular Libraries Small Molecule Repository (MLSMR, ~71K at the time of the screen in 2007) was performed using an assay that targeted both TGR and peroxiredoxin2 (Prx2, an H2O2-reducing enzymatic component of the S. mansoni redox "firewall") by following the decrease of NADPH fluorescence. […] Additional mechanistic link between exogenous NO donation and parasitic injury for the oxadiazole-2-oxide class of compounds was also expanded and better defined. Although the screen addressed both TGR and Prx2, the assay required post-screen target deconvolution for further characterization of the actives. In addition, the fluorescence assay was also subject to fluorescence interference from compound library members. We have developed a 1536-well-based kinetic HTS assay to address TGR alone. The assay followed the reduction of 5, 5'-dithiobis (2-nitrobenzoic acid) (DTNB) (Ellman's reagent) by NADPH and measured the increase in absorbance at 412 nm of the reaction product, TNB. […] This assay format can be used to screen the current MLSMR collection (with >300K compounds available) to find novel TGR inhibitors. Furoxan is a good choice to serve as a positive control in the primary HTS assay.
Three microliters of reagents (100 uM NADPH and 20 nM TGR or 100 uM NADPH as no-enzyme control) were dispensed into 1,536-well black clear-bottomed plates. Compounds (23 nL) were transferred via Kalypsys pin tool equipped with 1536-pin array (10 nL slotted pins, V&P Scientific, San Diego, CA). The plates were then be incubated for 15 min at room temperature, and 1 uL aliquot of 500 uM NADPH were added, immediately followed by a 1 uL aliquot of 15 mM DTNB to start the reaction. The plate was transferred to a ViewLux high-throughput CCD imager (Perkin-Elmer, Wellesley, MA) where kinetic measurements of the TNB absorbance were acquired using a 405 excitation filter. Throughout the screen, reagent bottles and all liquid lines were made light-tight to minimize reagent degradation. All screening operations were performed on a fully integrated robotic system (Kalypsys, San Diego, CA) containing one RX-130 and two RX-90 anthropomorphic robotic arms (Staubli, Duncan, SC). Library plates were screened starting from the lowest and proceeding to the highest concentration, and a "double-dipping" step of the highest concentration was required to access higher concentrations of compounds. Vehicle-only plates, with DMSO being pin-transferred to the entire column 5-48 compound area, were inserted uniformly at the beginning and the end of each library in order to monitor for and record any shifts in the background, which can be affected by reagent dispensers or loss in enzyme activity overtime. […]
% is set by controls: 0 for no effect and ±100 for the full control effect; potency is the fitted concentration of half-maximal effect.
Note: nearly all actives have a fitted effect of over 60% in size.

| SMILES | activity change, negative = inhibition [%] | Potency |
| --- | --- | --- |
| O=S(=O)(NCC1OCCc2ccccc21)c1ccccc1 (centres undefined) | 34.3 | – |
| Cc1cccc(CS(=O)(=O)c2ncc(Cl)c(C(=O)Nc3ccc(F)cc3)n2)c1 | – | 7.08 µM (active) |
| COc1ccccc1CN1CCC(CNC(=O)c2cnn(-c3ccccc3Cl)c2C2CCN(C(=O)OC(C)(C)C)CC2)CC1 | 3.34 | – |
| CC(C)(C)n1cnnc1Sc1ccc([N+](=O)[O-])cn1 | -25.2 | – |
| Cn1c(=O)c2c(ncn2CC(=O)Nc2cccc(C(F)(F)F)c2)n(C)c1=O | 7.76 | – |
| O=C(CCc1nnc(Cc2ccc3c(c2)OCO3)o1)NCCc1ccccc1Cl | – | 31.6 µM (active) |
| Cn1c(=O)c2c(-c3ccccc3Br)n(Cc3ccccc3)cc2n(C)c1=O | 4.79 | – |
| Cc1ccc(Nc2c(-c3ccc(C)cc3)nc3cnccn23)cc1 | -3.11 | – |
| Cc1cc(C)nc(SC(C)C(=O)N/N=C/c2cccs2)n1 (centres undefined) | 11.3 | – |
| Cc1ccc(CN2CCNC(=O)C2CC(=O)NCc2csc(C(C)C)n2)cc1 (centres undefined) | -32.4 | – |
| Cc1ccc(OC(=O)CSc2nnc(-c3cccs3)o2)cc1 | -0.547 | – |
| CCCCCn1c(CCNC(=O)c2ccc(F)cc2)nc2ccccc21 | 0.666 | – |
| Cc1ccc(S(=O)(=O)c2nc(-c3cccs3)oc2N2CCCCC2)cc1 | -26.4 | – |
| O=C(COC(=O)CCc1c[nH]c(=O)[nH]1)Nc1ccccc1Cl | – | 44.7 µM (active) |
| CC1=C(C(=O)Nc2ccc(Cl)cc2)C(c2ccco2)NC(=O)N1 (centres undefined) | 3.63 | – |
| Cc1cccn2c(=O)c(C=O)c(Nc3ccc(S(N)(=O)=O)cc3)nc12 | 1.12 | – |
| O=C(CCCCn1c(=O)[nH]c2ccccc2c1=O)NCc1ccc2c(c1)OCO2 | – | 2.51 µM (active) |
| CC1=C(C(N)=O)C(c2ccc3c(c2)OCO3)n2nc(-c3cccc(C)c3)nc2N1 (centres undefined) | – | 0.251 µM (active) |
| COc1ccc(NC(=O)CCCc2nnc3n(CCC(C)C)c(=O)c4sccc4n23)c(OC)c1 | 4.6 | – |
| COc1ccc(SC[C@H](Cc2ccccc2)N2CCN(CCc3ccccc3)CCC2=O)cc1 | – | 17.8 µM (active) |
| COc1ccc(NC(=O)c2cc3cc(C)ccc3n2C)cc1 | 0.281 | – |
| Cc1ccc(CNC(=O)CCCNC(=O)c2ccc(Cl)cc2)n1C | – | 25.1 µM (active) |
| Cn1nc(-c2ccccc2)c2cc([N+](=O)[O-])ccc21 | -16.5 | – |
| CCCn1c(=N)n(CC(O)COc2ccccc2OC)c2ccccc21 (centres undefined) | 4.68 | – |
| CCOC(=O)C1(Cc2ccccc2C)CCCN(C(=O)c2ccc(COC)o2)C1 (centres undefined) | – | 15.8 µM (active) |

| SMILES | activity change, negative = inhibition [%] | Potency |
| --- | --- | --- |
| O=[N+]([O-])c1cc(C(F)(F)F)ccc1NN=C1CCCC1 | -15.3 | – |
| Cn1c(SCC(=O)c2cccs2)nnc1-c1ccco1 | – | 44.7 µM (active) |
| O=C(CC1Oc2ccc(Cl)cc2NC1=O)NCc1ccccc1 (centres undefined) | -12.8 | – |
| O=C(Nc1ccc2c(c1)OCO2)c1cc(-c2cccc(Cl)c2)on1 | 6.06 | – |
| CN(Cc1cccs1)C(=O)Cc1c[nH]c2ccccc12 | 1.04 | – |
| Fc1ccc(C(Nc2ccc(Cl)c(C(F)(F)F)c2)c2nnc(-c3ccccc3)o2)cc1 (centres undefined) | -1.3 | – |
| Cc1ccc(CCNC(=O)Cn2c(-c3cccs3)cc3cc(F)ccc32)cc1 | -2.72 | – |
| N#Cc1ccc(-c2cccs2)nc1SCc1ccc(Br)cc1 | -18.7 | – |
| O=C1c2ccccc2C(=O)N1CCOc1ccc(F)cc1 | 0 | – |
| O=c1c2cccnc2n(Cc2cccc(F)c2)c(=O)n1Cc1ccccc1Cl | 1.91 | – |
| Cc1ccc(NC(=O)CCC(=O)c2ccc(Br)cc2)cc1 | -8.2 | – |
| O=C(NN1C(=O)C2C3C=CC(O3)C2C1=O)c1ccccc1 (centres undefined) | – | 20 µM (active) |
| O=C(CSc1nc2c(c(=O)[nH]1)CN(Cc1ccc(F)cc1)CC2)Nc1ccccc1Cl | 0.345 | – |
| CCc1ccccc1NC(=O)[C@@H]1CCC(=O)N1C1OC(=O)c2c1ccc(OC)c2OC (some centres undefined) | -3.57 | – |
| CO/N=C(\C(=O)N[C@@H]1C(=O)N2C(C(=O)O)=C(COC(C)=O)CS[C@H]12)c1csc(N)n1 (stereo in doubt) | -2.3 | – |
| CCOC(=O)c1c(S(=O)(=O)N2CCC(C(=O)NCc3ccccc3OC)CC2)c(C)n(C)c1C | -1.86 | – |
| CCOc1ccc(Nc2nc3c(S(=O)(=O)c4cccc(Cl)c4)nnn3c3ccsc23)cc1 | 0.289 | – |
| O=C(COC(=O)c1cccs1)NCc1cccs1 | 0.591 | – |
| O=C(Cc1ccc(Cl)cc1)NC(=S)Nc1ccccc1O | -7.71 | – |
| CCOC(=O)c1cc2c(=O)n3ccccc3nc2n(CCCOC)c1=NC(=O)C(C)Oc1ccccc1 (centres undefined) | -2.86 | – |
| O=C(O)c1ccc(S(=O)(=O)N2CCC(Cc3ccccc3)CC2)cc1 | 5.48 | – |
| COc1ccc(S(=O)(=O)n2nc(C)c(S(=O)(=O)N3CCCCCC3)c2C)cc1 | 0.8 | – |
| CON(C)S(=O)(=O)c1ccc2c(c1)NC(=O)C1CCCN21 (centres undefined) | – | 12.6 µM (active) |
| COc1cc(NC(=O)c2noc3c2CSc2ccccc2-3)cc(OC)c1OC | – | 0.794 µM (active) |

Source: PubChem BioAssay AID485364 (National Center for Advancing Translational Sciences (NCATS), 2010)
